# Inconclusive results are not listed. Values without a mark were called inactive. The call rests on the fitted dose curve; in most records, active means well fitted inhibition curve with a large enough effect; inconclusive means small, poorly fitted or top-dose-only effect, or effect the other way; inactive means flat fitted curve, though single readings scatter.
# Target: D(1A) dopamine receptor (Homo sapiens) (UniProt P21728)
# Test: HTS Assay for Allosteric Agonists of the Human D1 Dopamine Receptor: Primary Screen for Antagonists (AID 488983);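 further: calcium flux response to an EC80 dopamine challenge measured with no-wash dye; nearly all actives have a fitted effect of over 65% in size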
# Conditions: D1 receptor cell assay, antagonist mode, qHTS titration; series mostly up to 41.8 µM; activity change, negative = inhibition: at the top concentration
# Outline: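 Calcium flux readout, no-wash dye, inducible HEK293 T-REx D1 line (force-coupled). Compound added after 10 s baseline, 180 s kinetic read; then dopamine at EC80, further 180 s read.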
# On the % scale 0 is the no-effect control and ±100 the full control effect.
# Chain of D(1A) dopamine receptor (Homo sapiens) (P21728 whole entry, looked up): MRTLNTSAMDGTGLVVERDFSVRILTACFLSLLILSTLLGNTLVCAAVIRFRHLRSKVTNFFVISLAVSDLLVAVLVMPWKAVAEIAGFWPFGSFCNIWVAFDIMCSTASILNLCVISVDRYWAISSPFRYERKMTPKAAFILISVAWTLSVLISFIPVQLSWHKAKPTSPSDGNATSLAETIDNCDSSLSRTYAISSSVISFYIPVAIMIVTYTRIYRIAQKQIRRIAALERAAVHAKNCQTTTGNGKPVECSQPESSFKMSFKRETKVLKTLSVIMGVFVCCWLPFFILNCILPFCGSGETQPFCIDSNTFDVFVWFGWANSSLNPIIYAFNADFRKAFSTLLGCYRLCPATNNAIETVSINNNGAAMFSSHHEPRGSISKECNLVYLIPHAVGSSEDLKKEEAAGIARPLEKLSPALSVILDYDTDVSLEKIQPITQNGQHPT
row,SMILES,"activity change, negative = inhibition [%]"
1,N[C@@H](CCCC(=O)O)C(=O)O,6.76
2,CSC(N)=NCCC[C@H](N)C(=O)O,-0.606
3,NCCCCN=C(N)N,1.72
4,C#CCn1c(=O)c2c(ncn2C)n(C)c1=O,11.4
5,O=C(O)Cc1c[nH]c2ccc(O)cc12,6.31
6,COc1cc(N)c(Cl)cc1C(=O)OCCN1CCCCC1,-7.96
7,c1ccc(C2CN3CCSC3=N2)cc1 (stereo not drawn),12.7
8,NCCS(=O)O,-0.605
9,Oc1ccc(Cn2cc[nH]c2=S)cc1,14.4
10,COc1ccc(-c2ccc(N)[n+](CCCC(=O)O)n2)cc1,-4.2
11,CC(C)Cn1c(=O)n(C)c(=O)c2[nH]cnc21,11.5
12,Cn1cc(C(F)(F)F)nc1-c1ccc(OCC(O)CNCCOc2ccc(O)c(C(N)=O)c2)cc1 (stereo not drawn),10.2
13,Cn1c(=O)c2c(nc(/C=C/c3cccc(Cl)c3)n2C)n(C)c1=O,5.94
14,Cn1cc(C(=O)OCC2CCN(CCNS(C)(=O)=O)CC2)c2ccccc21,-9.03
15,NC/C=C\C(=O)O,14.4
16,Nc1ccc(-c2nc3ccc(-c4nc5ccc(N)cc5[nH]4)cc3[nH]2)cc1,-11.7
17,NC(=O)c1cc[n+](CC2=C(C(=O)O)N3C(=O)[C@@H](NC(=O)[C@@H](c4ccccc4)S(=O)(=O)[O-])[C@H]3SC2)cc1,9.74
18,N[C@@H](Cc1c[nH]c2ccccc12)C(=O)O,0.431
19,CN[C@H](CC(=O)O)C(=O)O,-0.979
20,CCCCCCCCCC[Si](C)(C)CCC(=O)NC(Cc1ccc(C)cc1)c1ccccc1 (stereo not drawn),3.64
21,Cc1cccc(C)c1OCC(N)C(C)C (stereo not drawn),1.02
22,Cn1ccnc1,6.23
23,CCCn1c(=O)c2[nH]c(-c3ccc(S(=O)(=O)O)cc3)nc2n(CCC)c1=O,2.33
